# Source: article PMC12615815
# Assays:
# Test in all cases: cross-link between two proteins; cross-linking mass spectrometry
# [1] = biological target: Large ribosomal subunit protein bL25 (UniProt P68919)
# [2] = biological target: Large ribosomal subunit protein uL23 (UniProt P0ADZ0)
# [3] = biological target: Small ribosomal subunit protein bS1 (UniProt P0AG67)
# [4] = biological target: Small ribosomal subunit protein uS14 (UniProt P0AG59)
substance,measurement,setting,value
"Large ribosomal subunit protein bL9, P0A7R1",listed as a hit,[1],yes
"Large ribosomal subunit protein uL16, P0ADY7",listed as a hit,[1],yes
"Large ribosomal subunit protein uL29, P0A7M6",listed as a hit,[2],yes
"Small ribosomal subunit protein bS18, P0A7T7",listed as a hit,[3],yes
"Large ribosomal subunit protein bL31, P0A7M9",listed as a hit,[4],yes
"Small ribosomal subunit protein uS3, P0A7V3",listed as a hit,[4],yes
